Measurements published in the supplement of paper PMC3334620.
Over roughly 33,000 sequences, “E-score (-0.5 to 0.5)” has its median near -0.036; the highest 2% begin near 0.37. This is one part of a sample in which the highest values are shown more often than they occur.

Target: T1, Yer064c (UniProt P40041)
T1 sequence: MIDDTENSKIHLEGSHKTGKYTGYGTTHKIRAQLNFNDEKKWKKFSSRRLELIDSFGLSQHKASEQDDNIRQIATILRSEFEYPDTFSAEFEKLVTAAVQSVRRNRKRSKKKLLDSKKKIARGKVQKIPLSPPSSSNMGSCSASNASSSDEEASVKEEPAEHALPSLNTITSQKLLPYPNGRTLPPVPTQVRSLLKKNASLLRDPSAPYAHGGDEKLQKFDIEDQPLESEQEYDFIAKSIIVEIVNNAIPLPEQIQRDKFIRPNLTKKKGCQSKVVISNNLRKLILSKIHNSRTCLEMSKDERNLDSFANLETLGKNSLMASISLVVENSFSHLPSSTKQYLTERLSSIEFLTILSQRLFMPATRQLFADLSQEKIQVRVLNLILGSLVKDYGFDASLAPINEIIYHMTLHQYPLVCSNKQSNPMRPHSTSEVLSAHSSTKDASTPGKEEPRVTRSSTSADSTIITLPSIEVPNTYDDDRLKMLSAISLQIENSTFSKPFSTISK
Experiment: PBM E-score (8-mer binding enrichment) (E-score (-0.5 to 0.5)); higher = stronger / more preferred TF binding
Conditions: protein concentration: 200 nM; construct: GST-full length
Protocol: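 Universal 'all 10-mer' protein binding microarrays (Agilent AMADID 015681) probed with GST-tagged S. cerevisiae TFs (full-length or DBD) made by in vitro transcription/translation (PURExpress), about 100-200 nM. Bound TF was detected with fluorescent anti-GST. Each ungapped 8-mer (which stands for itself and its reverse complement) is scored by the PBM enrichment score (E-score), a modified Wilcoxon-Mann-Whitney statistic from -0.5 to +0.5, computed with the Universal PBM Analysis Suite. Scale: above 0.35 generally sequence-specific binding.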

Row | Sequence | PBM E-score
1 | ACTCAATC | 0.404
2 | CGATCATA | 0.0235
3 | AACTAAAC | -0.0459
4 | ATCGTCAT | 0.0309
5 | CACTCGAA | 0.212
6 | CCATCATC | -0.01
7 | ACCGCCCA | -0.117
8 | TACTCTAA | -0.042
9 | AGACTAAA | 0.398
10 | TAGTGCGA | -0.0974
11 | ATGCCAAG | -0.0388
12 | CTTACTAC | -0.0948
13 | AGAGTCCT | 0.298
14 | CAGACTAC | 0.215
15 | ATTTTGCG | 0.00719
16 | CTCGATGC | -0.0842
17 | AGAAGGGG | -0.324
18 | AATTCAAT | 0.0175
19 | AGTGTCAT | 0.0731
20 | GAAGACTA | 0.444
21 | AGGGGGTC | -0.406
22 | AATCATAA | 0.418
23 | AGTCATGG | 0.479
24 | GAGGTAAA | 0.122
25 | ACCACTTG | -0.0296

Row | Sequence | PBM E-score
26 | AATGACTG | 0.441
27 | AGTCAGGA | 0.417
28 | ACCGGAGA | -0.00273
29 | GTTTATTA | 0.148
30 | ACCTCGGC | -0.153
31 | ACTGACAC | 0.0326
32 | CCGGTGAG | 0.0747
33 | GGTGATTA | 0.447
34 | CCGGAGTC | 0.373
35 | ATGGGCTG | -0.0763
36 | AGTCGCTC | 0.382
37 | TAATCACA | 0.419
38 | GCTCACCC | -0.0459
39 | GCGTAGAC | -0.0194
40 | CGATAGAC | 0.00233
41 | CACTCAGC | -0.0645
42 | AATCACAT | 0.398
43 | CCTCATAC | -0.153
44 | AAGTCATT | 0.454
45 | ACGATTCA | 0.298
46 | TCGTCGCA | -0.0159
47 | ATTTAGTA | 0.253
48 | CCTAAAGA | 0.0245
49 | CTGGAGAC | -0.0698
50 | GAGAGCGA | -0.0993

Row | Sequence | PBM E-score
51 | GAGCACTC | -0.182
52 | AGTCAACA | 0.441
53 | TACAGTCA | 0.418
54 | ACCCTGCC | -0.154
55 | ACTTTACT | 0.159
56 | CGACACTA | -0.0389
57 | ACGTGACA | -0.138
58 | GAGAGGGC | -0.203
59 | CTAAACTA | 0.0923
60 | ATGCAAGA | 0.139
61 | CGCTCATC | 0.0112
62 | ACAACATC | -0.143
63 | CTTGACGC | -0.268
64 | CTGGCTAA | 0.23
65 | CGCACAAG | 0.0388
66 | ATTCAATC | 0.308
67 | ACGTCACC | -0.162
68 | ACCAGTCC | -0.0297
69 | CCAGATGC | 0.0961
70 | AGAGACTG | 0.0785
71 | TATCATGA | 0.256
72 | AGGATTTC | -0.125
73 | ATTACTCG | 0.202
74 | ATGATTAC | 0.472
75 | CTTCTGCC | -0.225

Row | Sequence | PBM E-score
76 | AGTAAACC | -0.0239
77 | AATAATCC | 0.0648
78 | CCGTCACC | -0.189
79 | AAGACCAG | -0.0791
80 | CCGCTAGC | -0.334
81 | AAGTCAGG | 0.341
82 | CCTCACCA | -0.134
83 | AGTCTTAC | 0.415
84 | AGGCGACT | 0.387
85 | CAGGAGTC | 0.394
86 | CGCAGTCA | 0.422
87 | ATCGTCAA | 0.0919
88 | ATAGCTGC | 0.00331
89 | AAACTAAA | 0.0515
90 | GCAACTAA | 0.0789
91 | AGACTATA | 0.35
92 | GATAATCA | 0.384
93 | GGTAGTGA | 0.0671
94 | GATCCGCC | -0.041
95 | GAAGTCAC | 0.433
96 | AGGTCATC | 0.18
97 | GGTGGCTA | 0.181
98 | CGATGTCA | -0.0638
99 | ACTCATCT | 0.401
100 | GTAAGGTA | 0.00781

Row | Sequence | PBM E-score
101 | CAGTCGCA | 0.15
102 | CAACTCCC | -0.15
103 | ACTGTGAC | 0.397
104 | CAATAGTC | 0.409
105 | ACTCACGC | 0.357
106 | ACGATAAC | -0.0162
107 | CTGAGAGA | -0.0026
108 | TACTATGA | 0.318
109 | AATGATTG | 0.358
110 | AGACCAAA | 0.0161
111 | ACTCACTA | 0.346
112 | ACGTCATG | 0.21
113 | AATCTTAC | 0.183
114 | CGTCACGA | -0.0925
115 | GGCGACCA | -0.416
116 | CAAACAGA | 0.0255
117 | CCTGATGC | -0.0643
118 | CGAGAACA | 0.0131
119 | CAATAGTA | -0.0839
120 | AGGACTCA | 0.468
121 | CACTCATC | 0.258
122 | TACTGATA | 0.0643
123 | ATCAACTA | 0.23
124 | AGTCAGCG | 0.453
125 | CTAGTCTA | 0.205

Row | Sequence | PBM E-score
126 | AGGACTAT | 0.31
127 | ATTCATCG | 0.205
128 | ATCGAGCA | -0.149
129 | ACAAGTCA | 0.374
130 | CTGGCATA | -0.0817
131 | ACTGACTC | 0.461
132 | CTTGATTC | 0.324
133 | TGAGTACA | 0.376
134 | CGGATTAC | 0.0966
135 | ACGGCCGC | -0.0196
136 | GTACCGCA | -0.0756
137 | TAGCTAAA | 0.0446
138 | AGTGATAA | -0.0496
139 | CGTCACTA | 0.0406
140 | GAGTTCTA | 0.0136
141 | GAATGCCA | -0.127
142 | ATAGTCCA | 0.213
143 | AACTCCGA | -0.0453
144 | CTGATTAC | 0.375
145 | AAGTCACG | 0.433
146 | AAGGAACG | -0.167
147 | ACGTGACT | 0.468
148 | ACGACTTC | 0.324
149 | ATGAATCG | 0.355
150 | TATAGTGA | 0.134

Row | Sequence | PBM E-score
151 | ACGACTTG | 0.17
152 | CCATAGTC | 0.396
153 | GAGATAGA | -0.206
154 | CACTACAA | 0.0688
155 | AATTGTCA | 0.0267
156 | AAAGACAT | -0.156
157 | GTAGTCAA | 0.445
158 | GCTGTAGA | -0.0534
159 | AATACCAG | -0.0862
160 | CGTCAACA | -0.189
161 | AGTCGTTG | 0.326
162 | ACGGATTA | 0.1
163 | ATTTAATA | 0.117
164 | CTAGAAAC | 0.0516
165 | AGAAGACC | -0.209
166 | GACTAGTA | 0.391
167 | AGCAAAAC | -0.0941
168 | CACTAAGA | 0.119
169 | CAAGACTA | 0.329
170 | AGCGACTG | 0.255
171 | TCAATCAA | 0.281
172 | TACCGCCA | -0.125
